Assay results published in PubChem BioAssay (NCI).
Compounds without any hit were thinned out: in the full panel of roughly 83,000, 20% have a hit.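 How to read the values: 0–100, growth inhibition (40 = 60% inhibited); 0, no net growth; -100 to 0, cell death (-40 = 40% of starting cells died; -100 = all dead).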 Values without a mark were called inactive. Calls of active or inactive are those of the source. How the source made its calls: active means growth percent below 10; inactive means the rest.

Columns and labels:
Assay in all cases: NCI-60 one-dose screen, 48 h (100 = growth as untreated, 0 = no growth, -100 = all killed)
Details in all cases: 10 µM unless noted
SK-MEL-2 melanoma = test system: SK-MEL-2 melanoma
EKVX NSCLC = test system: EKVX NSCLC
SN12C renal = test system: SN12C renal
UO-31 renal = test system: UO-31 renal
TK-10 renal = test system: TK-10 renal
ACHN renal = test system: ACHN renal
CAKI-1 renal = test system: CAKI-1 renal
A498 renal = test system: A498 renal
CCRF-CEM leukemia = test system: CCRF-CEM leukemia
MOLT-4 leukemia = test system: MOLT-4 leukemia
SR leukemia = test system: SR leukemia
RPMI-8226 leukemia = test system: RPMI-8226 leukemia
OVCAR-8 ovarian = test system: OVCAR-8 ovarian
OVCAR-5 ovarian = test system: OVCAR-5 ovarian
OVCAR-4 ovarian = test system: OVCAR-4 ovarian
SK-OV-3 ovarian = test system: SK-OV-3 ovarian
IGROV1 ovarian = test system: IGROV1 ovarian
OVCAR-3 ovarian = test system: OVCAR-3 ovarian
HS 578T breast = test system: HS 578T breast
NCI/ADR-RES ovarian = test system: NCI/ADR-RES ovarian

Row | Compound | growth (SK-MEL-2 melanoma) | growth (EKVX NSCLC) | growth (SN12C renal) | growth (UO-31 renal) | growth (TK-10 renal) | growth (ACHN renal) | growth (CAKI-1 renal) | growth (A498 renal) | growth (CCRF-CEM leukemia) | growth (MOLT-4 leukemia) | growth (SR leukemia) | growth (RPMI-8226 leukemia) | growth (OVCAR-8 ovarian) | growth (OVCAR-5 ovarian) | growth (OVCAR-4 ovarian) | growth (SK-OV-3 ovarian) | growth (IGROV1 ovarian) | growth (OVCAR-3 ovarian) | growth (HS 578T breast) | growth (NCI/ADR-RES ovarian)
1 | COc1ccc(C(=O)/C=C/c2ccc(Oc3nc(Nc4ccc(F)cc4)nc(N(C)C)n3)c(OC)c2)cc1 | -8.47% (active) | 75.6% | 32.2% | 42.9% | 95.7% | 36.9% | 49% | 78.3% | 19.2% | 10.8% | 12.2% | 4.01% (active) | 37.9% | 82.6% | 43.5% | 94.4% | 63.1% | 57.2% | 58.3% | 40%
2 | CN(C)c1nc(NCCNS(=O)(=O)c2ccc(C3=Nc4c(N)nc(N)nc4NC(c4ccc(C(F)(F)F)cc4)C3)cc2)nc(Nc2ccc(F)cc2)n1 (stereo not given) | -82% (active) | 26.2% | 30.8% | 84.7% | 59.4% | 58.5% | 63.1% | 41.6% | 8.86% (active) | 9.04% (active) | -23.2% (active) | -13.1% (active) | 32.8% | 29.5% | 31.3% | 49.8% | 35.8% | 23% | 27.1% | 92.9%
3 | O=C(CN1C(=O)/C(=C/c2ccccc2F)SC1=S)N1CCOCC1 | 99.1% | 95.9% | 72.6% | 58.5% | 97.8% | 50.3% | 85.5% | 129% | 41.9% | 77.7% | 27.9% | 52.8% | 93.4% | 91.9% | 73.7% | 112% | 100% | 52.8% | 104% | 92%
4 | CCOC(=O)c1ccc(Nc2nc(NN)nc(-c3ccc(OC)cc3)c2C#N)cc1 | 114% | 118% | 114% | 93.8% | 120% | 113% | 105% | 118% | -5.35% (active) | 36.1% | 97.2% | 92% | 116% | 104% | 104% | 119% | 108% | 107% | 104% | 113%
5 | COc1cc(/C=C2\C(=N)N=C(SCc3nc4ccccc4[nH]3)NC2=O)ccc1O | 105% | 101% | 103% | 64.2% | 155% | 98.1% | 86% | 113% | 99.4% | 99.2% | 88.5% | 85% | 101% | 109% | 96.6% | 103% | 106% | 103% | 93.3% | 99%
6 | CCN(CC)c1ccc(/C=N/Nc2nc(-c3ccc(C)cc3)cs2)c(O)c1 | 79.7% | 79.2% | 99.7% | 83.2% | 86.9% | 96.3% | 78% | 105% | 88.2% | 80% | 92.9% | 74.3% | 86.8% | 93.2% | 89.7% | 108% | 96.3% | 92.1% | 108% | 92.5%
7 | C=C1CCC2C3(C)COC(c4ccc(F)cc4)OC3CCC2(C)C1C/C=C1/C(=O)OCC1O (stereo not given) | -63.2% (active) | 5.53% (active) | -11.3% (active) | -90.6% (active) | -35.8% (active) | -97.6% (active) | -5.17% (active) | 89.6% | 11.4% | 8.65% (active) | 7.55% (active) | 6.7% (active) | -61.5% (active) | -6.07% (active) | 0.389% (active) | 40.5% | -26.3% (active) | -82% (active) | -5.65% (active) | -22.4% (active)
8 | O=C(Nc1ccccc1)N1CCN(c2cc(-c3cn(-c4ccccc4)nc3-c3cccc(O)c3)ccn2)CC1 | 57.4% | 77.1% | 88.8% | 55.1% | 129% | 81.7% | 70.3% | 103% | 36.8% | 33% | 19.2% | 32.5% | 43.9% | 106% | 84.2% | 98.1% | 84% | 98.2% | 83.1% | 23.7%
9 | C=C1CC[C@@H]2[C@]3(C)COC(c4cn[nH]c4-c4cccc(Cl)c4)O[C@@H]3CC[C@@]2(C)[C@@H]1C/C=C1/C(=O)OCC1O (stereo not given in full) | -23.7% (active) | 8.03% (active) | -69.6% (active) | -94.4% (active) | 3.28% (active) | -87.4% (active) | 32.6% | 151% | -14.9% (active) | 12.7% | 14.7% | -11.7% (active) | -23.3% (active) | -62% (active) | 35.2% | 49.6% | -44.1% (active) | -62% (active) | 26.8% | -56.4% (active)
10 | CC12CC[C@@H]3[C@]4(C)COC(c5cn[nH]c5-c5cccc(Cl)c5)O[C@@H]4CC[C@@]3(C)[C@@H]1CC(C1=CCOC1=O)O2 (stereo not given in full) | 42.4% | 26% | 47.9% | 16.4% | 45.9% | 31.3% | 45.6% | 73.6% | 25.5% | 12.4% | 29.7% | 13.8% | 38.7% | 61.7% | 29.1% | 62.4% | 49.8% | 44.5% | 46.8% | 31.1%
11 | COC1=C[C@]23CCC(=O)N2CCc2cc4c(cc2[C@@H]3[C@@H]1OC(=O)[C@H](C)O)OCO4 | 58.5% | 43% | 57.8% | 26.4% | 47.7% | 5.84% (active) | 15% | -9.89% (active) | 1.16% (active) | 2.59% (active) | -11.9% (active) | -17.9% (active) | 29.1% | 46.4% | 13.1% | 23.5% | 20% | -2.32% (active) | 53.9% | 74.6%
12 | C=CC[N+](C)(C)CCn1c2ccccc2c2nc3cc(C)c(C)cc3nc21 | 112% | 89.7% | 14.2% | 71% | 106% | 107% | 90% | 115% | 102% | 116% | 85% | 95.1% | 98.4% | 111% | 95% | 96.7% | 42.6% | 96.4% | 56.2% | 108%
13 | Cn1cc(-c2cc3nc(-c4cn(C)c5ncc(Br)cc45)cc(N)n3n2)c2cc(Cl)ccc21 | -76% (active) | -71.1% (active) | -87.9% (active) | -87.8% (active) | -94.9% (active) | -100% (active) | -71.7% (active) | -1.96% (active) | -37.4% (active) | -47.5% (active) | -28.1% (active) | -4.61% (active) | -54.4% (active) | -81.4% (active) | -59.4% (active) | -69.2% (active) | -73.1% (active) | -54.4% (active) | -36.1% (active) | -58.4% (active)
14 | COc1cc(C2CC(c3cc(OC)c(OC)c(OC)c3)=NN2C(C)=O)ccc1OCc1ccc(F)cc1 (stereo not given) | 69.5% | 59.4% | 53.9% | 29.7% | 50.5% | 59.2% | 53.2% | 59.4% | 59.9% | 30.6% | 39.7% | 36.6% | 61.9% | 57.8% | 42.1% | 80.1% | 45.8% | 70.3% | 58.8% | 60.6%
